# About 7,900 targets were measured; listed, in parts, are those with a hit and a random draw of the rest. About 0.6% of all pairs of compound and target were hits.
# Compound: C[C@@H]1COCCN1C2=NC(=NC(=C2)C3(CC3)S(=O)(=O)C)C4=C5C=CNC5=CC=C4
# Assay: log2 fold change, soluble protein after heating vs DMSO (PISA); higher = thermal stabilisation; K562 cells, 10 uM, 30 min; active = over 0.2 and 3.5 SD of the protein, either way, in both replicates (recomputed)
# How it was run: (§1)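 K562 cells at 2×10^6 cells/mL were exposed to 10 μM compound for 30 min, then aliquots were heated for 3 min across 48°C-58°C, pooled, and extracted in PBS containing 0.5% NP-40 at 4°C. The supernatant after 21,000xg for 90 min was taken as soluble protein and measured by TMTpro 16plex LC-MS/MS with channel sums equalised. Thermal stability is reported relative to control samples, with values from duplicates. Fold changes are given on a log2 scale.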
# Chain of UniProt Q9BWU1 (Q9BWU1 whole entry, looked up): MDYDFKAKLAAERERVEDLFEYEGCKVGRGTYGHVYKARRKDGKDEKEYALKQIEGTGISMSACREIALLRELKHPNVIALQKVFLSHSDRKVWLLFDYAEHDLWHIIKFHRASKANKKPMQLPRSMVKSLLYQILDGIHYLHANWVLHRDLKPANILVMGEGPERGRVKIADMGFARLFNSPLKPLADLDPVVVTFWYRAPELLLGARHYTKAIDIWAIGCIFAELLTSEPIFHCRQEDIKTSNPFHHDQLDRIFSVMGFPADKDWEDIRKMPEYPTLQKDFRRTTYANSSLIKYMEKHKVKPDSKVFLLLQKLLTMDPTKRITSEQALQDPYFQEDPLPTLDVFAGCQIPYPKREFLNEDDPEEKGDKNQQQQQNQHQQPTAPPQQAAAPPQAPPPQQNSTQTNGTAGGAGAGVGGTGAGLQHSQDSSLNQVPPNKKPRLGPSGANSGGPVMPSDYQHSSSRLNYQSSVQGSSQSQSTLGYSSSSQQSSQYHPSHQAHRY
# Chain of UniProt P24311 (P24311 whole entry, looked up): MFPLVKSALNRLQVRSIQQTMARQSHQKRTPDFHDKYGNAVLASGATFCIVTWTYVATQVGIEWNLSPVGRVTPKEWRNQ
# Chain of UniProt Q00536 (Q00536 whole entry, looked up): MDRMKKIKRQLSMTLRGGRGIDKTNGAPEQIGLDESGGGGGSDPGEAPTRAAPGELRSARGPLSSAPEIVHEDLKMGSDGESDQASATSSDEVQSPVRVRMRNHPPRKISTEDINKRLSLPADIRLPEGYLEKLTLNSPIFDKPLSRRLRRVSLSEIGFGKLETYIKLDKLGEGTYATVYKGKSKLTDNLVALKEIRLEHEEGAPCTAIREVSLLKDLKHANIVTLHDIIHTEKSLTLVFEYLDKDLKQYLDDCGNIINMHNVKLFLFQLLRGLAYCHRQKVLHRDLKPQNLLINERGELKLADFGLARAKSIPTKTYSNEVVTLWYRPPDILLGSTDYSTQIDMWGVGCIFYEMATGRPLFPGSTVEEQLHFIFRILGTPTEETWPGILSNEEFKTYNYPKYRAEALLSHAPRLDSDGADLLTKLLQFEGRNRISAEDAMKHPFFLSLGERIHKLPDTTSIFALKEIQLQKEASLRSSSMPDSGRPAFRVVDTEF
# Chain of UniProt Q96MX0 (Q96MX0 whole entry, looked up): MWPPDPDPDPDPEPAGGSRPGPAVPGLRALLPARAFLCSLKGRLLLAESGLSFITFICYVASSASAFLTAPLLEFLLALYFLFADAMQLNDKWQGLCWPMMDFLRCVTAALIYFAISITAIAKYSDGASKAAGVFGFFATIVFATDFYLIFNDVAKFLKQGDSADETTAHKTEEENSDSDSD
# Chain of UniProt P24863 (P24863 whole entry, looked up): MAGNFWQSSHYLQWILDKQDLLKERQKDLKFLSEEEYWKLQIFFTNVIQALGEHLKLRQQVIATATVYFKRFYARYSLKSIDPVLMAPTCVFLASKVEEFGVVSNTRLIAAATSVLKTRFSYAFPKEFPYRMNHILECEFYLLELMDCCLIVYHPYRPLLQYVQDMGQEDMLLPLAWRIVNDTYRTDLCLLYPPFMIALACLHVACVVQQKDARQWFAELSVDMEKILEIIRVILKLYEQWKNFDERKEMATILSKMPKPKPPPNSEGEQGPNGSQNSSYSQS
# Chain of UniProt Q15417 (Q15417 whole entry, looked up): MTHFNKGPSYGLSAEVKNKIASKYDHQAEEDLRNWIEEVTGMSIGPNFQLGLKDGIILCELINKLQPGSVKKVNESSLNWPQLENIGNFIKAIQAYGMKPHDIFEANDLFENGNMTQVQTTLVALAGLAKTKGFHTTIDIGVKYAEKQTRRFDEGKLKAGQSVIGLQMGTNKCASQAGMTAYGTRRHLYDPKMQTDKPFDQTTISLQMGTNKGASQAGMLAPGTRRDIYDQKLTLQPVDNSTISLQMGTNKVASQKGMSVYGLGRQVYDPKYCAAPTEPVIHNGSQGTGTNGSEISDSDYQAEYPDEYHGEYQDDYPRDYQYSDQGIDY
# Chain of UniProt Q00537 (Q00537 whole entry, looked up): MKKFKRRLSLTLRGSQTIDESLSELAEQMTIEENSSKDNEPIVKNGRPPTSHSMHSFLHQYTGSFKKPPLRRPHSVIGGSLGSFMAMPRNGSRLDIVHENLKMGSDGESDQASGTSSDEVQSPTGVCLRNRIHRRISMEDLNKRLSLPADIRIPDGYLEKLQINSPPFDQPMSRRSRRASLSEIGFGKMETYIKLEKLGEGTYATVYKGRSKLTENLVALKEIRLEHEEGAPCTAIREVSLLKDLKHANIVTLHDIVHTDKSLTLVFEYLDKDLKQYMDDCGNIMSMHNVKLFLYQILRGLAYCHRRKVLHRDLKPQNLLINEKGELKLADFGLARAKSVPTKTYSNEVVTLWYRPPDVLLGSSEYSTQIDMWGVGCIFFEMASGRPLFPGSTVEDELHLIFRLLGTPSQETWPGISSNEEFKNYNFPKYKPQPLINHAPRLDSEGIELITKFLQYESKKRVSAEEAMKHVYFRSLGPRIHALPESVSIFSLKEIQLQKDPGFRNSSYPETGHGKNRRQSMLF
# Chain of UniProt O75503 (O75503 whole entry, looked up): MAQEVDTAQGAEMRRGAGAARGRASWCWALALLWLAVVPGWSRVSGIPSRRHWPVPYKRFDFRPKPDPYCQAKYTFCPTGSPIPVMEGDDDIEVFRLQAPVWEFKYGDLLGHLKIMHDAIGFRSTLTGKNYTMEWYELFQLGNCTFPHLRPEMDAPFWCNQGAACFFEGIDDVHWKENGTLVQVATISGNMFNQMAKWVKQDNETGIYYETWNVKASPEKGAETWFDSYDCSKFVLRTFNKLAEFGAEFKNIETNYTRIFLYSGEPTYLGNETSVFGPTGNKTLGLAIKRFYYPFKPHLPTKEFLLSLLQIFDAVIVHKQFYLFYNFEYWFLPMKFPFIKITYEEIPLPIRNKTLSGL
# Chain of UniProt Q13111 (Q13111 whole entry, looked up): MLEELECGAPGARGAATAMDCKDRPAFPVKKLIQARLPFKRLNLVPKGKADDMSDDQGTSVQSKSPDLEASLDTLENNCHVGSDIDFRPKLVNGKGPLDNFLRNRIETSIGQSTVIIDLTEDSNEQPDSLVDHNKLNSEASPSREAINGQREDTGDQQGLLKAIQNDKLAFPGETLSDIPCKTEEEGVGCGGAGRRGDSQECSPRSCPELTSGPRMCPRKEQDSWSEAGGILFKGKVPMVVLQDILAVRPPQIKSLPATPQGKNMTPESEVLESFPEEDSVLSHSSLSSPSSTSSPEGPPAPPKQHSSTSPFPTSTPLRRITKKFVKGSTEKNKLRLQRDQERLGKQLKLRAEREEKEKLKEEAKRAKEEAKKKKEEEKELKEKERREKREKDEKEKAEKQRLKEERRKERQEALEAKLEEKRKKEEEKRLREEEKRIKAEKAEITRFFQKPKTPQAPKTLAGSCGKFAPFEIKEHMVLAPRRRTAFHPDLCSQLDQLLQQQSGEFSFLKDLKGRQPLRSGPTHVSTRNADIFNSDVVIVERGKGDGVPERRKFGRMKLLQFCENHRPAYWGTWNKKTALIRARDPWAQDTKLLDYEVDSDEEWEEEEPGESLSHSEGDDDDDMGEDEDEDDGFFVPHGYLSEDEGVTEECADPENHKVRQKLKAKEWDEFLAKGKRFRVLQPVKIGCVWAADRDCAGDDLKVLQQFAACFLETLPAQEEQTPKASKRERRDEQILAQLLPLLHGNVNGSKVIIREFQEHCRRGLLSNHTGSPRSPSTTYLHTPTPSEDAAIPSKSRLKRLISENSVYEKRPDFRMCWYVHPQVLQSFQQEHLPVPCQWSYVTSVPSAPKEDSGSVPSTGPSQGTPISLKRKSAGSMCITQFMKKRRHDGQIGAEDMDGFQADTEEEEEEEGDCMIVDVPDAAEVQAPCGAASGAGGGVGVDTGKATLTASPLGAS
# Chain of UniProt P11802 (P11802 whole entry, looked up): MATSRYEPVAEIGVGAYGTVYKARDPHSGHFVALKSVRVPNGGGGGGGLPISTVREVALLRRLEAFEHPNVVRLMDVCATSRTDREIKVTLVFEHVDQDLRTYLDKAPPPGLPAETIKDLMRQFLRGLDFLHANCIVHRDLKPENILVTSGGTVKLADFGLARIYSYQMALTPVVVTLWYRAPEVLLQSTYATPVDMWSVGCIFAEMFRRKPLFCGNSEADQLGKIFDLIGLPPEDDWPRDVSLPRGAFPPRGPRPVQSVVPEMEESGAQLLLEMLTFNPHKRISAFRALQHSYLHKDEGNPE
# Chain of UniProt Q9Y2V0 (Q9Y2V0 whole entry, looked up): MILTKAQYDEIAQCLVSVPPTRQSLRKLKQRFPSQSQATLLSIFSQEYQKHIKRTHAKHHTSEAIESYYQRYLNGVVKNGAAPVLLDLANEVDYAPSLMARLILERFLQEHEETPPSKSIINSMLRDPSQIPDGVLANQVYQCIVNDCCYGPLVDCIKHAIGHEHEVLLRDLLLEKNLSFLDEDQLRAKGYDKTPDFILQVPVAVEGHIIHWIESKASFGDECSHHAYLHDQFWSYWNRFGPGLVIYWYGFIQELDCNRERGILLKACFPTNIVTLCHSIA
# Chain of UniProt Q9UIB8 (Q9UIB8 whole entry, looked up): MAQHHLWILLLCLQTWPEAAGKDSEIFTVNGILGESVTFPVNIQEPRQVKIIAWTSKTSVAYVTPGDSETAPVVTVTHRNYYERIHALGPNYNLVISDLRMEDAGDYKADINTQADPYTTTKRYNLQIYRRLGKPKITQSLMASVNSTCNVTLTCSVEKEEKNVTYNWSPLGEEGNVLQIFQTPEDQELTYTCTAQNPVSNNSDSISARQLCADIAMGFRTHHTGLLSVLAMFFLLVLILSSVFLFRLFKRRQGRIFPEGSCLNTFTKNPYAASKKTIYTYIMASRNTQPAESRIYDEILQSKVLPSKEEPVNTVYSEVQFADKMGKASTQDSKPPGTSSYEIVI
# Chain of UniProt P46527 (P46527 whole entry, looked up): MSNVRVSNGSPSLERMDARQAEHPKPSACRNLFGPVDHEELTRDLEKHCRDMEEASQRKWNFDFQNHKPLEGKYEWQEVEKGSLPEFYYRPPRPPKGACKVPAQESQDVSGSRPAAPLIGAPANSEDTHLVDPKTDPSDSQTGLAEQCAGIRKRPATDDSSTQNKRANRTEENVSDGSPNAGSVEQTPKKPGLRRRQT
row,Target,log2 fold change
1,CASP8 isoform 9 (UniProt Q14790),-0.013 (inactive)
2,COX7C (UniProt P15954),0.028 (inactive)
3,CCDC57 (UniProt Q2TAC2),0.065 (inactive)
4,CRTC2 (UniProt Q53ET0),0.08 (inactive)
5,COMMD1 (UniProt Q8N668),-0.092 (inactive)
6,C15orf41 (UniProt Q9Y2V0),0.074 (inactive)
7,COG2 (UniProt Q14746),0.094 (inactive)
8,CAB39L (UniProt Q9H9S4),-0.01 (inactive)
9,CDK19 (UniProt Q9BWU1),0.03 (inactive)
10,CHAF1A (UniProt Q13111),-0.058 (inactive)
11,COPS3 isoform 2 (UniProt Q9UNS2),0.116 (inactive)
12,C19orf54 (UniProt Q5BKX5),0.182 (inactive)
13,CMTM3 (UniProt Q96MX0),-0.002 (inactive)
14,COX7B (UniProt P24311),0.02 (inactive)
15,CCNC (UniProt P24863),0.027 (inactive)
16,CDK17 isoform 2 (UniProt Q00537),-0.035 (inactive)
17,CHST11 (UniProt Q9NPF2),-0.037 (inactive)
18,CDK16 isoform 2 (UniProt Q00536),0.06 (inactive)
19,CDK4 (UniProt P11802),-0.152 (inactive)
20,CDC42SE1 (UniProt Q9NRR8),0.16 (inactive)
21,CHST10 (UniProt O43529),0.014 (inactive)
22,CDCA2 (UniProt Q69YH5),0.041 (inactive)
23,CNN3 (UniProt Q15417),0.075 (inactive)
24,CD84 (UniProt Q9UIB8),-0.201 (inactive)
25,CDKN1B (UniProt P46527),-0.295 (inactive)
26,C1D (UniProt Q13901),-0.107 (inactive)
27,C22orf39 (UniProt Q6P5X5),0.06 (inactive)
28,CRTC1 isoform 2 (UniProt Q6UUV9),0.192 (inactive)
29,CLN5 (UniProt O75503),0.06 (inactive)
30,CHPT1 (UniProt Q8WUD6),-0.07 (inactive)

# Compound: C[C@H](C1=CC=C(C=C1)C(=O)NC2=C3C=CNC3=NC=C2)N
# Assay: as above
# How it was run: as §1
row,Target,log2 fold change
1,CCDC57 (UniProt Q2TAC2),0.139 (inactive)
2,C15orf41 (UniProt Q9Y2V0),0.023 (inactive)
3,COG2 (UniProt Q14746),0.483 (inactive)
4,CDK19 (UniProt Q9BWU1),0.401 (inactive)
5,CHAF1A (UniProt Q13111),0.15 (inactive)
6,C19orf54 (UniProt Q5BKX5),0.127 (inactive)
7,CMTM3 (UniProt Q96MX0),-0.133 (inactive)
8,COX7B (UniProt P24311),-0.171 (inactive)
9,CCNC (UniProt P24863),0.247 (inactive)
10,CDK17 isoform 2 (UniProt Q00537),0.076 (inactive)
11,CHST11 (UniProt Q9NPF2),0.019 (inactive)
12,CDK16 isoform 2 (UniProt Q00536),-0.07 (inactive)
13,CDK4 (UniProt P11802),0.377 (inactive)
14,CRLS1 (UniProt Q9UJA2),-0.047 (inactive)
15,CDC42SE1 (UniProt Q9NRR8),-0.031 (inactive)
16,CHST10 (UniProt O43529),0.009 (inactive)
17,CDCA2 (UniProt Q69YH5),-0.021 (inactive)
18,CENPE (UniProt Q02224),-0.908 (inactive)
19,CEP128 (UniProt Q6ZU80),0.157 (inactive)
20,CNN3 (UniProt Q15417),-0.066 (inactive)
21,CD84 (UniProt Q9UIB8),-0.149 (inactive)
22,CLINT1 isoform 3 (UniProt Q14677),0.159 (inactive)
23,CDKN1B (UniProt P46527),-0.065 (inactive)
24,C22orf39 (UniProt Q6P5X5),-0.057 (inactive)
25,CLN5 (UniProt O75503),0.046 (inactive)
26,CHPT1 (UniProt Q8WUD6),0.023 (inactive)

# Compound: C[C@H](Nc1ncnc2nc[nH]c12)c1cc2cccc(Cl)c2c(=O)n1-c1ccccc1 [duvelisib]
# Assay: as above
# How it was run: as §1
row,Target,log2 fold change
1,CASP8 isoform 9 (UniProt Q14790),0.104 (inactive)
2,COX7C (UniProt P15954),-0.04 (inactive)
3,C15orf41 (UniProt Q9Y2V0),0.003 (inactive)
4,C6orf120 (UniProt Q7Z4R8),-0.052 (inactive)
5,COG2 (UniProt Q14746),-0.094 (inactive)
6,CAB39L (UniProt Q9H9S4),-0.014 (inactive)
7,CDK19 (UniProt Q9BWU1),-0.089 (inactive)
8,CHAF1A (UniProt Q13111),0.051 (inactive)
9,C19orf54 (UniProt Q5BKX5),0.072 (inactive)
10,CAV2 (UniProt P51636),0.075 (inactive)
11,CMTM3 (UniProt Q96MX0),0.028 (inactive)
12,COX7B (UniProt P24311),0.034 (inactive)
13,CCNC (UniProt P24863),0.044 (inactive)
14,CDK17 isoform 2 (UniProt Q00537),-0.006 (inactive)
15,CDK16 isoform 2 (UniProt Q00536),0.058 (inactive)
16,CDK4 (UniProt P11802),0.104 (inactive)
17,CRLS1 (UniProt Q9UJA2),-0.025 (inactive)
18,CDC42SE1 (UniProt Q9NRR8),0.029 (inactive)
19,CENPE (UniProt Q02224),-0.563 (inactive)
20,CEP128 (UniProt Q6ZU80),0.183 (inactive)
21,CNN3 (UniProt Q15417),-0.02 (inactive)
22,CD84 (UniProt Q9UIB8),0.036 (inactive)
23,CLINT1 isoform 3 (UniProt Q14677),-0.029 (inactive)
24,CDKN1B (UniProt P46527),0.059 (inactive)
25,C22orf39 (UniProt Q6P5X5),0 (inactive)
26,CRTC1 isoform 2 (UniProt Q6UUV9),0.139 (inactive)
27,CLN5 (UniProt O75503),0.093 (inactive)
28,CHPT1 (UniProt Q8WUD6),0.025 (inactive)
